Source: PubChem (National Center for Advancing Translational Sciences (NCATS))
The list is not random: actives were taken first. Their share in the collection is about 20%.
HCMV inh – inhibitors of human cytomegalovirus | HFF cells, HCMV-luciferase reporter, 72 h; hits give low values | activity change, negative = inhibition, % at 57.5 µM | hit rate 4.5% among 410,000; in the data active = activity change below about -60%; inconclusive = no clear call, values can overlap the other calls; inactive = above about -39%; note: % is set by controls: 0 for no effect and ±100 for the full control effect
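Screen run at 2 compound doses on HFFs infected with reporter HCMV, MOI 1 PFU/cell. Luciferase activity from cell lysates at 72 h post infection gave inhibition relative to buffer-only and Salinomycin wells.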
Pf growth 48h – inhibits P. falciparum growth in the first generation, 48 h; P. falciparum luciferase growth in erythrocytes, 48 h; Potency, µM (highest dose often 28.7 µM), for the others: at the top dose activity change, negative = inhibition, hits mostly inhibitors; hit rate 5.9% among 310,000; AID 504832; note: potency is the fitted concentration of half-maximal effect; % is set by controls: 0 for no effect and ±100 for the full control effect
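A one-generation exposure of luciferase-tagged malaria parasites in RPMI 1640/Albumax erythrocyte culture, 37 C and 5% CO2. Inhibition is inferred from decreased luminescence after adding detection reagent.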
CHX counter – counter-screen for Shiga toxin inhibitors: cycloheximide protein synthesis inhibition | cell reporter, cycloheximide protein synthesis inhibition counterscreen | max response, % | hit rate 12% among 300,000 | AID 2314; in the data active = max response mostly above about 13%, no sharp cut-off; inactive = mostly below about 14%; note: read at 38.3 µM for the half of the compounds with a filed dose; 0% is about no effect
Shiga toxin inh – Shiga toxin inhibition; Vero cells, Shiga toxin protein synthesis inhibition reporter; inhibition, % at 38.7 µM; hit rate 9.2% among 290,000; AID 2315; in the data active = inhibition mostly above about 28%, no sharp cut-off; inactive = mostly below about 43%; note: 0% is about no effect
Pf growth 96h – P. falciparum growth inhibition at 96 hours. P. falciparum luciferase reporter growth, 96 h. Potency, µM (titrated, usually from 28.7 µM), inactives show at the highest dose activity change, negative = inhibition, actives largely listed as inhibitors. hit rate 6.9% among 320,000. AID 504834; note: potency is the fitted concentration of half-maximal effect; % is set by controls: 0 for no effect and ±100 for the full control effect
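Erythrocytes infected with luciferase-expressing P. falciparum were dispensed at 2% hematocrit and 0.05% parasitemia (final), then incubated with compounds 96 hours at 37 C in 5% CO2. Luminescence after detection reagent addition reported growth.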
An asterisk follows results filed as active; ? = inconclusive; . = not tested or not shown; [ ] = remark or other dose. Unless noted, calls come from the whole dose curve; as a rule, active = well fitted inhibition curve with a large enough effect; inconclusive = small, poorly fitted or top-dose-only effect, or another doubt; inactive = no such curve, though single readings can be large or run the other way.

SMILES	HCMV inh	Pf growth 48h	CHX counter	Shiga toxin inh	Pf growth 96h
CC(C)(C)C(=O)Nc1nc2cc3c(cc2s1)OCO3	-73*	135%	37*	71*	170%
O=C(CSc1n[nH]c(-c2ccccc2F)n1)NCC(=O)Nc1ccc(F)c(F)c1F	36	22%	-1	21	4%
COc1ccccc1C(=O)Nc1ccc(S(=O)(=O)N2CCCCC2)cc1	-1	-17%	-3	8	?
COc1ccccc1OCCNC(=O)c1ccc(C(C)(C)C)cc1	10	.	.	.	.
O=C(NCc1ccc2c(c1)OCO2)C1CCN(S(=O)(=O)N2CCOCC2)CC1	-15	8%	-3	-16	3.7µM*
CN(CCc1ccccc1)C(=O)c1ccc(NC(=O)Cc2ccc(NC(=O)C3CCN(C(=O)C4CCC4)CC3)cc2)cc1	-35	.	.	.	.
O=C(CN1C(=O)CCSc2ccccc21)NC1CCCCC1	?	-1%	1	-1	?
Cc1cc(OC(C)C(=O)N2CCN(c3ccccc3)CC2)c2c(C)c(C)c(=O)oc2c1 (stereo not given)	-35	9.3µM*	-3	17	13µM*
COC(=O)c1ccc(NC(=O)CS(=O)(=O)c2ccccc2)cc1	-10	12%	11*	46	-29%
CCN(CC)CCn1c(=S)[nH]c2cc(C(=O)NCc3ccc(C)cc3)ccc2c1=O	-21	13%	-6	-4	?
CC(=O)c1ccc(S(=O)(=O)Nc2cccc(-c3ccc(N4CCCCCC4)nn3)c2)cc1	53	.	.	.	.
Cc1c(OCC(=O)NCc2ccncc2)ccc2c3c(c(=O)oc12)CCC3	6	?	-5	5	13µM*
CCCCc1cc(=O)oc2cc(C)cc(OCC(=O)NCc3cccnc3)c12	?	10µM*	-3	-3	9.3µM*
O=C(NCCc1c[nH]c2ccccc12)OCCCCOC(=O)NCCc1c[nH]c2ccccc12	-10	10µM*	.	.	?
COc1ccc(COc2cccnc2N)cc1	24	105%	35*	56*	113%
O=C(Cn1cccc1C(=O)c1ccccc1)NCc1ccc(F)cc1	?	18%	16*	9	?
C/C=C/[C@@H]1[C@@H](S(=O)(=O)c2ccccc2)CC(=O)N1Cc1ccccc1	-7	.	.	.	.
CC(C)C(=O)Nc1nnc(S(=O)(=O)N2CCCc3ccccc32)s1	-6	11%	1	1	11%
COc1cc(C(O)c2nc(-c3cncnc3)cs2)ccc1F (stereo not given)	5	.	.	.	.
COc1ccc(O)c(C(=O)c2cnc3nc4ccccc4n3c2)c1	-12	29%	2	-1	0%
CCOC1=C2[C@@H](CN(S(=O)(=O)c3ccc(C)cc3)[C@H]2c2ccccc2)[C@H]2C(=O)N(c3ccccc3)C(=O)[C@H]2C1	-5	.	.	.	.
CCC[C@@H](CN[C@@H](CNC)[C@H](C)CC)NCC1CCC(C(C)(C)C)CC1 (stereo not given in full)	-99*	?	1	-5	3.3µM*
COc1cc([C@@H]2c3cc4c(cc3[C@@H](O)[C@H]3COC(=O)[C@H]23)OCO4)cc(OC)c1O[Si](C)(C)C(C)(C)C	?	7.4µM*	-5	-2	8.3µM*
COc1cccc(CNC(=O)Cn2cccc2C(=O)c2ccccc2)c1	-96*	.	.	.	.
Oc1ccc2ccccc2c1C=Nc1ccccc1Br	-12	2%	1	-7	18%
SMILES	HCMV inh	Pf growth 48h	CHX counter	Shiga toxin inh	Pf growth 96h
N/C(=N\OC(=O)c1ccccc1)c1ccn[nH]1	127	176%	25*	49*	179%
COc1ccc(-c2nc3cccc(C)n3c2NCC2CCCO2)cc1O (stereo not given)	-33	22%	8.1*	46*	46%
CC(C)CC(c1nnnn1C1CCCC1)N1CCC(C(N)=O)CC1 (stereo not given)	6	-2%	7	3	0%
COc1ccc(-c2noc(-c3cc(C(C)C)[nH]n3)n2)cc1	-8	.	.	.	.
O=C(c1ccccn1)c1cc2ccccc2n1S(=O)(=O)c1ccccc1	12	-5%	26*	43*	-2%
CCOCCCNS(=O)(=O)c1ccc(-n2cnnn2)c(OC)c1	0	47%	9	11	.
O=C(NN1C(=O)/C(=C/c2ccc(O)c(O)c2)SC1=S)c1ccccc1	18	-24%	-3	-9	10µM*
c1ccc2cc(OCCCn3ccnc3)ccc2c1	10	?	17*	17	?
COc1ccc(NC(=O)[C@@H]2[C@@H]3C(=O)N(C4CCCCC4)C(=O)[C@@H]3C3c4ccccc4C=CN32)cc1 (stereo not given in full)	25	7.4µM*	3	20	15µM*
COc1ccc(CCNCC(C)c2ccccc2)cc1 (stereo not given)	-17	18%	-3	-6	18%
COc1ccc(NC2CCCN(C(=O)CCN3CCCC3=O)C2)cc1 (stereo not given)	38	13%	-3	21	?
O=C(c1cccc(F)c1)N1CCN(c2ccc([N+](=O)[O-])c(N3CCOCC3)c2)CC1	24	-10%	-4	-2	35%
CC(NC(=O)c1ccc(OC2CCN(Cc3ccccn3)CC2)cc1)c1ccccc1 (stereo not given)	?	?	0	-10	12µM*
O=S(=O)(Nc1cc(O)cc2cccnc12)c1ccc(Cl)s1	.	.	-11	-14	.
S=C(Nc1ccccc1Cl)N1CCN(c2ccccn2)CC1	-39	5%	-3	-5	-1%
CCOc1ccc(CNC(=O)c2cc3ccccn3n2)cc1OC	29	.	.	.	.
COC(=O)c1ccc(NC(=O)CN2CCN(c3ccccn3)CC2)cc1	44	?	7	18	-14%
Cc1cccc(OCC(=O)NNC(=O)C2CCCCC2C(=O)O)c1 (stereo not given)	19	15%	7	12	-34%
C[C@H]1[C@@H](NS(=O)(=O)c2ccc([N+](=O)[O-])cc2)CC[C@@]23CCCN2C(=O)CCC[C@@H]13	-21	.	.	.	.
Cc1cc(NC(=O)CSc2nnc(C(C)N(C)C)n2-c2ccc(F)cc2)no1 (stereo not given)	?	-3%	-2	-5	-2%
O=C(c1ccc(OC2CCN(Cc3ccccn3)CC2)cc1)N1CCC[C@H]1CO	2	-1%	-2	32	3.7µM*
O=C(/C=C/c1ccccc1Cl)Nc1cccc(O)c1	28	278%	26*	78*	375%
Cc1cc(C)n(-c2nc(NCCCO)c3c4c(sc3n2)CCCC4)n1	.	.	18*	43	58%
CC(C)(C)Sc1ccc2nc3c(n2c1)CCCC3	-15	12µM*	15*	35	?
CCc1ccc2[nH]c3nc(SCC(=O)NNC(=O)c4ccc(C(C)(C)C)cc4)nnc3c2c1	-106*	12%	-2	8	77%
SMILES	HCMV inh	Pf growth 48h	CHX counter	Shiga toxin inh	Pf growth 96h
CCOc1ccc(S(=O)(=O)N(C)CCO)cc1-c1nc2c(C(C)(C)C)nn(C)c2c(=O)[nH]1	-13	12µM*	-7	-4	-8%
COc1ccc(-c2noc(CSc3nnc(C)n3-c3ccc(OC)cc3)n2)cc1	-12	.	.	.	.
COc1c(C)cc(C(=O)C2CCCN(Cc3ccc(Oc4ncccn4)cc3)C2)cc1C (stereo not given)	-83*	?	1	-10	-29%
CCOc1ccc(S(=O)(=O)Nc2nc3ccc(OC)cc3s2)cc1	?	.	-2	-6	1%
O=[N+]([O-])c1cc2c(cc1Br)CCN2	-33	6%	-6	10	?
CC(C)CCNC(=O)c1cc2cc(S(=O)(=O)N3CCCCC3)ccc2n1C	-2	.	.	.	.
